TDP1 cell noCPT = qHTS for Inhibitors of human tyrosyl-DNA phosphodiesterase 1 (TDP1): qHTS in cells in absence of CPT; DT40 Tdp1-/- hTDP1 cells, no CPT, ATP luminescence, 48 h; Potency, µM (doses to about 46.2 µM), for inactives: top-dose activity change, negative = growth inhibition, actives largely listed as inhibitors; hit rate 15% among 420,000; AID 686978, 2013; note: potency is the fitted concentration of half-maximal effect; nearly all actives have a fitted effect of over 55% in size
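No-CPT arm: Tdp1-/-;hTDP1 DT40 cells (400/well) plus compounds, incubated ≥48 hr at 37 °C. Readout CellTiter-Glo luminescence.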
TDP1 cell CPT = qHTS for Inhibitors of human tyrosyl-DNA phosphodiesterase 1 (TDP1): qHTS in cells in presence of CPT; chicken DT40 Tdp1-/-;hTDP1 cells + 20 nM CPT, ATP luminescence, 48 h; Potency, µM (highest dose often 46.2 µM), without a hit: at the top dose activity change, negative = growth inhibition, hits mostly inhibitors; hit rate 12% among 420,000; AID 686979, 2013; note: potency is the fitted concentration of half-maximal effect; nearly all actives have a fitted effect of over 55% in size
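Cell growth measured by CellTiter-Glo luminescence after a minimum 48 h, 37 C compound exposure with 20 nM CPT in Tdp1-knockout DT40 cells stably expressing hTDP1, seeded 400/well; qHTS titration format.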
IL1B secr inh = qHTS for Inhibitors of Inflammasome Signaling: IL-1-beta AlphaLISA Primary Screen; THP-1 LPS/ATP IL-1B secretion, AlphaLISA, 16 h; hits give low values; activity change, % at 57.5 µM; hit rate 4.7% among 360,000; in the data active = activity change below about -50%; inconclusive = mostly about -30% to -49%
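THP-1 cells pretreated 1 hr with compounds (up to 57.5 uM final), then stimulated with LPS (250 ng/mL final) plus ATP (1.25 mM final); secreted IL-1B measured by AlphaLISA after 16 hr, decreased signal indicating inhibition.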
HT1080 IDH1KD tx = qHTS for induction of synthetic lethality in tumor cells producing 2HG: qHTS for the HT-1080-IDH1KD cell line. HT-1080 IDH1 knockdown viability, ATP luminescence, 48 h. Potency, µM (top dose mostly 46.1 µM), without a hit: top-dose activity, negative = toxicity, most hits filed as cytotoxic. hit rate 2% among 360,000;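 note: potency is the fitted concentration of half-maximal effect; 0% = DMSO wells and -100% = cell-free medium wells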
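CellTiter-Glo luminescence after 48 h compound exposure at 37 degrees C of IDH1-knockdown HT-1080 cells in 5% FBS RPMI. %Activity scaled between DMSO wells and cell-free media wells, with curves fitted and assigned curve classes.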
HT1080NT lethal = qHTS for induction of synthetic lethality in tumor cells producing 2HG: qHTS for the HT-1080-NT fibrosarcoma cell line; Potency, µM (top dose mostly 46.1 µM), for the others: at the highest dose activity, negative = less viability, actives largely listed as cytotoxic; AID 686970, 2013; HT-1080-NT fibrosarcoma viability, CellTiter-Glo ATP luminescence, 48 h; hit rate 1.6% among 360,000;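 note: NT is the 2HG producing partner of a matched IDH1 knockdown line; potency is the fitted concentration of half-maximal effect; 0% = DMSO-treated cells and -100% = media-only wells without cells; nearly all actives have a fitted effect of over 55% in size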
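Viability by CellTiter-Glo luminescence after 48 h compound exposure at 37C of HT-1080-NT cells (750/well, RPMI, 5% FBS). % activity scaled between DMSO wells and medium-only wells, then curve-fitted and categorized by curve class.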
Numbers without * were called inactive; ? = inconclusive; . = no result shown; ! = a repeat was not active; [ ] = another dose, or the depositor's remark. The list is not random: actives were taken first. Their share in the collection is about 19%. Unless noted, calls come from the whole dose curve; as a rule, active = well fitted curve in the direction sought with a large enough effect; inconclusive = small, poorly fitted or top-dose-only effect, or another doubt; inactive = no such curve, though single readings can be large; an effect the other way counts as inactive or inconclusive. Unless noted, % is set by controls: 0 for no effect and ±100 for the full control effect.

SMILES	TDP1 cell noCPT	TDP1 cell CPT	IL1B secr inh	HT1080 IDH1KD tx	HT1080NT lethal
Cc1cccc(CN2C(=O)N(c3ccc(C(C)C)cc3)S(=O)(=O)c3ccccc32)c1	23.1µM*	?	.	.	.
Cn1c(SCc2ccccc2Cl)nc2c([nH]c3ccccc32)c1=O	-20.7%	-4.4%	.	.	.
O=C(COc1ccc([N+](=O)[O-])cc1)N(Cc1cccs1)C1CCS(=O)(=O)C1 (stereo not drawn)	4.5%	-29.7%	6.6	2.6%	5.7%
OCc1cccc(-c2csc(C(O)(c3ccccc3)C(F)(F)F)n2)c1 (stereo not drawn)	?	?	37.3	?	-25.3%
CCC(C)CCN1C(Nc2ccccc2)=NC[C@@H]1CC(C)C (stereo partly drawn)	16.4µM*	16.4µM*	-28.6	4.2%	-0.6%
O=C(c1ccccc1)c1coc2c1C(=O)c1ccccc1C2=O	?	?	-27.7	18.4µM*	16.4µM*
O=C1c2cccc3cccc(c23)C(=O)N1c1nccs1	0.3%	6.7%	-1.4	2.3%	14.7%
CC1CCCN(C(C(=O)Nc2ccc3c(c2)OCCO3)c2ccccc2)C1 (stereo not drawn)	-19.1%	-27.7%	-1.6	11.5%	-2.1%
COc1ccc2ccccc2c1/C=N/NC(=S)NCCN1CCOCC1	-12.4%	16.4µM*	-15.3	-1.8%	4.1%
Nc1ncnc2c1ncn2C1O[C@H](CO)[C@@H](O)[C@@H]1O (stereo partly drawn)	0.206µM*	0.461µM*	16.1	0.3%	-1.8%
Cc1ccc(OCC(=O)Nc2ccc(O)c(-c3nc4cc(C)c(C)cc4o3)c2)cc1	1.58µM*	?	.	.	.
COc1ccccc1OCC(=O)NCC1CCCN(C(=O)c2ccccc2C(C)=O)C1 (stereo not drawn)	3.0%	7.6%	-6.7	13.7%	5.6%
Cc1ccccc1NC(=S)N(CCN1CCCCCC1)Cc1cccs1	?	?	-8.5	-6.7%	-3.8%
CC(=O)Oc1ccc(C(c2ccc(OC(C)=O)cc2)c2ccccn2)cc1	15µM*	?	-76.7*	?	?
Nc1nonc1OCCN1CCN(c2ccc([N+](=O)[O-])c3cccnc23)CC1	?	23.1µM*	4.4	-9.3%	-12.9%
CCN1C(Nc2ccccc2)=NC[C@@H]1Cc1ccccc1	-23.0%	?	-1.6	9.9%	9.8%
CC(C)Oc1ccc(CN2CCC2(C)C(=O)Nc2cnc3ccccc3c2)cc1 (stereo not drawn)	?	18.4µM*	-15.1	-24.4%	-19.0%
COCCNC(=O)C1CCCN(Cc2ccc(C)cc2)CC1 (stereo not drawn)	-0.7%	1.7%	-6.1	22.1%	16.6%
CC(=O)c1ccc(N2CCN(C(=O)C3CCN(S(=O)(=O)c4cn(C)cn4)CC3)CC2)cc1	-9.2%	-11.7%	.	.	.
CC1(C)CC(=O)C(C=NCc2ccccn2)=C(O)C1	-2.2%	-1.4%	1.8	-8.3%	2.1%
CCC(CC)C(=O)N(C)c1c(C)nc2c(OCc3ccc(OC(F)F)cc3)cccn12	11.6µM*	11.6µM*	-9.6	-2.6%	-20.3%
COCCNC(=O)CN(c1ccc(C)cc1)S(=O)(=O)c1ccccc1	-14.1%	9.6%	4.0	22.1%	10.7%
COc1cc(OC)c(OC)cc1C=Cc1ccc2ccccc2n1	14.6µM*	16.4µM*	-19.4	?	?
Cc1cccc(-n2nnc(C(=O)NCc3ccccc3)c2N)c1	-16.9%	-9.7%	-29.8	-9.2%	3.9%
FC(F)(F)c1ccccc1Cc1c(C2CCCCC2)nc2ccc(Br)cn12	?	?	-1.3	?	?
SMILES	TDP1 cell noCPT	TDP1 cell CPT	IL1B secr inh	HT1080 IDH1KD tx	HT1080NT lethal
COc1ccc(C2=Nc3ccccc3N(C(=O)c3ccc(C(F)(F)F)cc3)C2C(=O)Nc2c(C)cccc2C)cc1 (stereo not drawn)	?	?	-10.7	2.4%	14.6%
O=C(Nc1cc(Cl)ccc1-n1cncn1)c1ccc([N+](=O)[O-])o1	10.3µM*	7.31µM*	-65.1*	-21.6%	-21.9%
COc1cccc(C(=O)N/N=C/c2cn[nH]c2-c2ccc(OC)cc2OC)c1	-14.5%	-20.0%	-12.1	-1.0%	-0.7%
COc1ccc(C2CCCN2C(=S)Nc2cccc(Cl)c2)cc1OC (stereo not drawn)	?	-15.1%	-87.0*	-3.1%	0.0%
Cc1c(C(=O)Oc2cccc3cccnc23)cccc1[N+](=O)[O-]	?	?	-65.8*	?	?
O=C(NN1CCN(Cc2ccccc2)CC1)c1ccc(Cl)cc1	-3.6%	1.7%	-20.3	7.0%	-0.2%
Cc1ccc(/C=C/c2onc(C)c2S(=O)(=O)N2CCC(C(=O)N3CCN(c4cccc(C)c4)C(C)C3)CC2)cc1 (stereo not drawn)	11.6µM*	20.6µM*	.	.	.
O=C(O)CNC(=O)c1ccc(Sc2ccccc2)c([N+](=O)[O-])c1	5.4%	3.4%	2.2	-1.8%	3.8%
CCOc1ccc(C(=O)Nc2cccc(NC(=O)c3ccco3)c2)cc1Cl	16.4µM*	?	.	.	.
CCOC(=O)[C@H](CCc1ccccc1)N[C@@H](C)C(=O)N1Cc2ccccc2C[C@H]1C(=O)O	0.259µM*!	?	3.8	4.9%	18.3%
COc1ccc(S(=O)(=O)N(CC(=O)NCCSc2ccc(C)cc2)c2ccc(C)cc2)cc1	23.1µM*	18.4µM*	.	.	.
CCCC(=O)N(CCN(Cc1ccccc1)C(=O)CCC)Cc1ccccc1	23.1µM*	?	-17.1	-13.6%	-3.6%
CCOC(=O)CSc1nc2ccccc2c(=O)n1CC	7.5%	-3.5%	4.8	6.5%	1.7%
CC(=O)N1CCN(S(=O)(=O)c2cccc(C(=O)NC3CCCC(C)C3C)c2)CC1 (stereo not drawn)	?	-26.1%	14.0	-8.2%	-2.5%
COc1ccccc1N1CCN(CCCCN2C(=O)C3CCCCN3C2=O)CC1 (stereo not drawn)	?	25.9µM*	20.7	-19.2%	-25.1%
COc1ccc(C(=O)CSc2ccccc2C(=O)O)cc1	-17.5%	-15.0%	7.6	0.7%	-0.3%
C[C@@H]1CN([C@@H](C)CO)C(=O)c2cc(NC(=O)Nc3ccc(F)cc3)ccc2O[C@@H]1CN(C)Cc1ccc(Oc2ccccc2)cc1	20.6µM*	?	0.0	16.4µM*	?
CCOc1ccccc1NC(=O)c1cc(CC(C)C)oc1C	23.1µM*	23.1µM*	22.3	6.0%	7.5%
Cc1cc(C)nc(Oc2ccc([N+](=O)[O-])cc2)n1	14.0%	2.8%	10.1	3.3%	13.8%
Cc1ccc(S(=O)(=O)NCC(Nc2cccc(Cl)c2)c2ccccc2)cc1 (stereo not drawn)	?	18.4µM*	.	.	.
Cc1c(C(=O)NCc2cccc(F)c2)sc2ncnc(NCC3CCCO3)c12 (stereo not drawn)	?	-8.2%[9.04 µM]	.	.	.
CC1Cc2ccccc2N1C(=O)CSc1nnc(-c2ccccc2)c(-c2ccccc2)n1 (stereo not drawn)	?	20.6µM*	?	-8.7%	-19.9%
